Data taken from PubChem BioAssay (EPA / NIEHS).
Values joined by “and” are separate entries in the source; they are usually repeats but may differ in a detail not shown here. Equal entries are not always repeated. The source holds several records for some structures; these can differ, active in one and inactive in another. Active and inactive are the calls of the source. How the source made its calls: active means hit-call score of the fitted dose curve at least 0.9, where 1 is the maximum; inactive means score below 0.9.

What was measured:
[1] = read-out: Urokinase-type plasminogen activator receptor (uPAR), PLAUR (gene 5329); experiment: BSK_4H_uPAR: BioMAP Diversity Plus: 4H Assay for Urokinase-type plasminogen activator receptor (uPAR) Biomarker Activity (AID 2283030); conditions: primary human endothelial cells (HUVEC); actives raise or lower the signal
How it was run: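 Endpoint derived via bidirectional curve fitting against DMSO baseline; readout was ELISA detection of uPAR on umbilical vein endothelial cells at 24 h post-treatment, with SRB-stained parallel cultures assessing cytotoxicity.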

[2] = read-out: Vascular endothelial growth factor receptor 2 (Homo sapiens) (UniProt P35968); experiment: BSK_4H_VEGFRII: BioMAP Diversity Plus: 4H Assay for Vascular endothelial growth factor receptor 2 (VEGFR2) Biomarker Activity (AID 2283031); conditions: primary human endothelial cells (HUVEC); actives raise or lower the signal;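 on AC50: cell-surface VEGFR2 protein level quantified by ELISA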
How it was run: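 In this multiplexed HUVEC system, biomarker ELISA was performed after 24 h chemical exposure. Parallel SRB staining (TCA fixation, 560 nm) tracked cytotoxicity; DMSO served as baseline.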

[3] = read-out: Human Leukocyte Antigen - DR isotype (HLADR), HLA-DRA (gene 3122); experiment: BSK_BE3C_HLADR: BioMAP Diversity Plus: BE3C Assay for Human Leukocyte Antigen - DR isotype (HLADR) Biomarker Activity (AID 2283032); conditions: primary human bronchial epithelial cells; actives raise or lower the signal
How it was run: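 BioMAP BE3C format: human bronchial epithelium, 24 h compound treatment, ELISA detection of HLA-DR, with bidirectional analysis relative to DMSO.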

[4] = read-out: Vascular cell adhesion molecule 1 (VCAM1), VCAM1 (gene 7412); experiment: BSK_4H_VCAM1: BioMAP Diversity Plus: 4H Assay for Vascular cell adhesion molecule 1 (VCAM1) Biomarker Activity (AID 2283033); conditions: primary human endothelial cells (HUVEC); actives raise or lower the signal
How it was run: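 In this human endothelial (HUVEC) system, biomarker ELISA was run 24 h after compound addition, and total protein in parallel wells was assessed by SRB at 560 nm; DMSO served as negative control.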

[5] = read-out: Interferon-gamma inducible Protein 10 (IP10), CXCL10 (gene 3627); experiment: BSK_BE3C_IP10: BioMAP Diversity Plus: BE3C Assay for Interferon-gamma inducible Protein 10 (IP10) Biomarker Activity (AID 2283034); conditions: primary human bronchial epithelial cells; actives raise or lower the signal
How it was run: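 BE3C cells (human bronchial epithelial, primary); 24 h exposure; ELISA for IP-10; DMSO-referenced bidirectional fit.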

[6] = read-out: Monokine induced gamma interferon (MIG), CXCL9 (gene 4283); experiment: BSK_BE3C_MIG: BioMAP Diversity Plus: BE3C Assay for Monokine induced gamma interferon (MIG) Biomarker Activity (AID 2283035); conditions: primary human bronchial epithelial cells; actives raise or lower the signal
How it was run: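 Dose cells (human primary bronchial epithelial), incubate 24 h, quantify MIG by ELISA, then fit concentration–response in both directions relative to DMSO control.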

[7] = read-out: Transforming growth factor beta 1 (TGFb1), TGFB1 (gene 7040); experiment: BSK_BE3C_TGFb1: BioMAP Diversity Plus: BE3C Assay for Transforming growth factor beta 1 (TGFb1) Biomarker Activity (AID 2283036); conditions: primary human bronchial epithelial cells; actives raise or lower the signal
How it was run: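 TGF-b1 measured via ELISA, 24 h after chemical dosing of human bronchial epithelial cells (BE3C). Overt cytotoxicity assessed in parallel by SRB (0.1%, TCA-fixed, 560 nm); analysis bidirectional relative to DMSO.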

[8] = read-out: Plasminogen activator inhibitor-1 (PAI1), SERPINE1 (gene 5054); experiment: BSK_BE3C_PAI1: BioMAP Diversity Plus: BE3C Assay for Plasminogen activator inhibitor-1 (PAI1) Biomarker Activity (AID 2283037); conditions: primary human bronchial epithelial cells; actives raise or lower the signal
How it was run: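 In this multiplexed primary-cell system, bronchial epithelial cells receive test chemical and are sampled at 24 h. PAI-1 is read by ELISA, with DMSO serving as negative control for bidirectional fitting.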

[9] = read-out: urokinase plasminogen activator (uPA), PLAU (gene 5328); experiment: BSK_BE3C_uPA: BioMAP Diversity Plus: BE3C Assay for urokinase plasminogen activator (uPA) Biomarker Activity (AID 2283038); conditions: primary human bronchial epithelial cells; actives raise or lower the signal
How it was run: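 Using confluent primary human lung bronchial epithelial cultures, we dosed chemicals, waited 24 h, then ran a uPA ELISA, fitting bidirectionally against DMSO.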

[10] = read-out: Urokinase-type plasminogen activator receptor (uPAR), PLAUR (gene 5329); experiment: BSK_BE3C_uPAR: BioMAP Diversity Plus: BE3C Assay for Urokinase-type plasminogen activator receptor (uPAR) Biomarker Activity (AID 2283039); conditions: primary human bronchial epithelial cells; actives raise or lower the signal
How it was run: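 Chemically treated human bronchial epithelial cells (lung primary) are assayed for uPAR by ELISA after 24 h, with data fitted in both directions using DMSO as negative control.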

Measured: AC50

CCNc1nc(Cl)nc(NC(C)(C)C#N)n1
inactive: all assays above

O=[N+]([O-])c1cc(C(F)(F)F)c(Cl)c([N+](=O)[O-])c1Nc1ncc(C(F)(F)F)cc1Cl
inactive: [2]
active: [1] 1.4 µM and 2.25 µM | [2] 1.2 µM | [3] 1.52 µM and 3.78 µM | [4] 1 µM and 2.33 µM | [5] 1.23 µM and 4.77 µM | [6] 4.03 µM and 7.17 µM | [7] 2.51 µM and 9.94 µM | [8] 7.78 µM and 8.98 µM | [10] 7.71 µM and 8.37 µM

COP(=O)(OC)SCn1c(=O)oc2cc(Cl)cnc21
active: [3] 22 µM | [5] 31.2 µM
inactive: all other assays above

CNC(=O)ON=C(C)SC
inactive: all assays above

Cc1nn(-c2cc(NS(C)(=O)=O)c(Cl)cc2Cl)c(=O)n1C(F)F
inactive: all assays above

COc1cc(OC)nc(Sc2cccc(Cl)c2C(=O)O)n1
inactive: all assays above

COP(=O)(NC(C)=O)SC (stereo not drawn)
not listed: [9]
inactive: all other assays above

CC(Oc1cccc(Cl)c1)C(=O)O (stereo not drawn)
inactive: all assays above

COP(=O)(OC)OC(Br)C(Cl)(Cl)Br (stereo not drawn)
active: [1] 27.9 µM | [2] 31.1 µM | [3] 27.7 µM | [4] 30.7 µM | [5] 30.3 µM | [6] 30.8 µM | [7] 33.1 µM | [8] 27.9 µM | [9] 32 µM | [10] 36.6 µM

Cc1ccn2nc(S(=O)(=O)Nc3c(F)cccc3F)nc2n1
inactive: all assays above

CCC(=NOC/C=C/Cl)C1=C(O)CC(C2CCOCC2)CC1=O (stereo not drawn)
not listed: [9]
inactive: all other assays above

Nc1nc(N)nc(NC2CC2)n1
inactive: all assays above

CN1COCN(Cc2cnc(Cl)s2)C1=N[N+](=O)[O-]
inactive: all assays above

C[N+]1(C)CCCCC1
active: [7] 0.193 µM
inactive: all other assays above

CCc1cccc(CC)c1N(COC)C(=O)CCl
active: [3] 33.4 µM | [4] 15.3 µM | [5] 31.8 µM
inactive: all other assays above

CN(C)[C@@H]1C(=O)C(C(N)=O)=C(O)[C@@]2(O)C(=O)C3=C(O)c4c(O)cccc4[C@@](C)(O)[C@H]3[C@H](O)[C@@H]12
inactive: [1] | [2] | [3] | [4] | [5] | [6] | [7] | [8] | [10]
active: [8] 3.97 µM

CC(=NC#N)N(C)Cc1ccc(Cl)nc1
inactive: all assays above
